# Hits are enriched below; roughly 10% of the tested compounds scored in any of these assays.
# G9a block – G9a (human) methyltransferase inhibition; Q96KQ7; G9a H3K9 monomethylation, AlphaScreen, 2 h; Potency, µM (titrated, usually from 102 µM), hits mostly inhibitors; actives 8.8% (n = 350,000); AID 504332; note: nearly all actives have a fitted effect of over 75% in size
#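 AlphaScreen detection with an anti-monomethyl H3K9 antibody quantified product after a 2 h room-temperature reaction containing 500 nM biotinylated H3K9 peptide, 20 µM SAM and 20 nM enzyme, which had been preincubated 15 min with compound.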
# BAZ2B inh – inhibitors of human BAZ2B bromodomain | Q9UIF8 | AlphaScreen BAZ2B-H3K14Ac peptide displacement | Potency, µM (series often up to 114 µM), usual class: inhibitors | actives 4.4% (n = 360,000); note: nearly all actives have a fitted effect of over 60% in size
#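 AlphaScreen luminescence quantifies BAZ2B engagement of H3K14Ac peptide; the protein and biotinylated peptide are both at 50 nM final, buffer PBS pH 7.4 with 0.01% Tween-20, all steps at room temperature.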
# JMJD2A Tudor inh – blocks the human JMJD2A Tudor domain. O75164. AlphaScreen JMJD2A-Tudor / H3K4me3 peptide binding. Potency, µM (doses to about 114 µM), most hits filed as inhibitors. actives 4.4% (n = 390,000); note: nearly all actives have a fitted effect of over 50% in size
# HP1b binding inh – inhibitors of HP1-beta chromodomain binding to methylated histone tails; P83916; AlphaScreen HP1-beta / biotin-H3K9me3 peptide binding; Potency, µM (doses to about 114 µM), usual class: inhibitors; actives 0.56% (n = 390,000); AID 540317; note: nearly all actives have a fitted effect of over 70% in size
#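 Compound inhibition of the preformed complex between 50 nM HP1-beta and 50 nM biotinylated H3K9me3 peptide was read by AlphaScreen. Buffer was PBS pH 7.4 with 0.01% Tween-20. Incubations ran 30 min at room temperature, with 10 ug/mL donor/acceptor beads.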
# GLS inhibitor – blocks human kidney-isoform glutaminase activity. O94925. GLS enzymatic activity, qHTS titration. Potency, µM (top dose mostly 45.5 µM), actives largely listed as inhibitors. actives 0.21% (n = 410,000). AID 624170
# Target sequence (O94925 whole entry, looked up, canonical isoform): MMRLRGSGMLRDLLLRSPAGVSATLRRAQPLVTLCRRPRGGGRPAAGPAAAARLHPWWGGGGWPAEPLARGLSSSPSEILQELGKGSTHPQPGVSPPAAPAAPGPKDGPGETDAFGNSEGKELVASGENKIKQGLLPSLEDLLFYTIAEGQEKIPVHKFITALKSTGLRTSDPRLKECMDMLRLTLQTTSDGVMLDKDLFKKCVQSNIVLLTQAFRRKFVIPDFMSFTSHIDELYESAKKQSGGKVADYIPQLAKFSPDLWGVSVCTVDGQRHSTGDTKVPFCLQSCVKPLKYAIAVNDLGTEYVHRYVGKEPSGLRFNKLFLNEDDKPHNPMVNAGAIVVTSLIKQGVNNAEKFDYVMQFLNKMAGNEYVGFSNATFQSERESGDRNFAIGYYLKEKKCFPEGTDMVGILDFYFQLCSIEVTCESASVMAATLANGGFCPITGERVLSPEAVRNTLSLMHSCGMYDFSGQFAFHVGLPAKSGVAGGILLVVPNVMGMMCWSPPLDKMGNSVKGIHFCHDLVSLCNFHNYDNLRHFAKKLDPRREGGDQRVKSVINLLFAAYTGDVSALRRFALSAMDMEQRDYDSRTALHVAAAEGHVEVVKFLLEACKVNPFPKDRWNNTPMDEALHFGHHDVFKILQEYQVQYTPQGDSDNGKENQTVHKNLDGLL
#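 Coupled fluorescence readout: glutamate oxidase/HRP/Amplex Red detect glutamate formed by hKGA from L-glutamine (1 mM solution added). Buffer 45 mM KH2PO4 pH 8.2, 0.02% Tween-20; reads at t0 and 30 min RT.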
# Hits are given with their value; - = inactive; ? = inconclusive; . = no result shown; [ ] = remark or other dose. Calls come from the whole dose curve; as a rule, active = well fitted curve in the direction sought with a large enough effect; inconclusive = small, poorly fitted or top-dose-only effect, or another doubt; inactive = no such curve, though single readings can be large; an effect the other way counts as inactive or inconclusive.
SMILES,G9a block,BAZ2B inh,JMJD2A Tudor inh,HP1b binding inh,GLS inhibitor
COc1cc(/C=C/C(=O)c2cccc([N+](=O)[O-])c2)cc(OC)c1OC,?,?,?,-,-
O=C1/C(=C/c2cccs2)N=C(c2cccs2)N1Nc1ccccc1,50µM,?,?,-,-
COCCn1c(-c2ccc(OC)cc2)cnc1SCC(=O)Nc1cccc2ccccc12,35.5µM,17.8µM,25.1µM,-,-
Cc1ccc(OCC(=O)Nc2ccc(C(=O)Nc3ccccc3C(=O)O)cc2)cc1C,.,.,.,.,-
O=C(O)c1cc(N(Cc2ccccc2O)Cc2cc(O)ccc2O)ccc1O,2.2µM,.,.,.,.
COc1ccc(NC(=O)CN(C)S(=O)(=O)c2cnc[nH]2)cc1OC,-,-,-,-,-
COCCn1nnnc1C(c1cc2cc(OC)c(OC)cc2[nH]c1=O)N1CCN(c2ccc(O)cc2)CC1 (stereo not given),.,28µM,56µM,?,-
CC1CCCCN1C(=O)COc1ccccc1F (stereo not given),-,-,56µM,-,-
CCSc1ncc(/C=N/Nc2ccc(Cl)cc2)n1C,?,35µM,56µM,40µM,-
Cc1ccc(/C=C/C(=O)Nc2cccc(S(=O)(=O)N3CCOCC3)c2)o1,8.9µM,-,-,50µM,-
O=C(NC(=S)Nc1ccc(Cc2ccncc2)cc1)c1ccccc1F,79.4µM,-,-,-,-
CC(C)(C)C(=O)OCOP(=O)(COCCn1cnc2c(N)ncnc21)OCOC(=O)C(C)(C)C,6.3µM,.,.,.,-
CCC1CCCCN1CC(O)COCc1cccc(OC)c1 (stereo not given),-,-,-,-,-
O=[N+]([O-])c1ccccc1OCCCN1CCOCC1,-[0.501 µM],-,-,-,-
O=C(C#Cc1ccccc1)c1cccc([N+](=O)[O-])c1,3.5µM,?,-,-,-
Cc1ccc(S(=O)(=O)NCCC(=O)N2CCC(Cc3ccccc3)CC2)cc1,-[0.501 µM],-,-,-,-
Cc1ccc(NC(=O)c2sc(N)nc2C)cc1,-,-,-,-,-
CCN1Cc2c(/C=C/c3ccccc3)nc3ccc(OC)cc3c2N(c2cccc(Cl)c2)C1,12.6µM,?,-,-,-
Cc1ccc(/C=C/C(=O)N2CCN(S(=O)(=O)c3c(C)c(C)cc(C)c3C)CC2)o1,7.9µM,?,79µM,?,-
CC(NC(=O)c1cc(S(=O)(=O)N(C)C)ccc1Cl)C1CC2CCC1C2 (stereo not given),-,-,-,-,-
CCN(CC)CCNc1ncnc2c1[nH]c1ccc(OC)cc12,?,-,.,.,.
Clc1ccc(-c2csc(N/N=C\c3cccnc3)n2)cc1,10µM,-,-,-,-
Nc1c(C(=O)Nc2cccc(Cl)c2Cl)sc2nc(-c3cccnc3)ccc12,89µM,-,-,-,-
Cc1ccc2oc(Nc3nc(-c4ccccc4)cc(=O)[nH]3)nc2c1,79µM,?,?,-,-
O=c1c2c([nH]c3ccccc13)C(=C1CCCC1)CC2,35µM,?,-,-,-
SMILES,G9a block,BAZ2B inh,JMJD2A Tudor inh,HP1b binding inh,GLS inhibitor
CC(Oc1ccccc1F)C(=O)NCC1(N2CCOCC2)CCCCC1 (stereo not given),-,-,-,-,-
CCCCn1c(SCC(=O)c2ccc(OC)c(OC)c2)nc2cc(S(N)(=O)=O)ccc21,50µM,-,-,-,-
CC(OC(=O)/C=C/c1ccc(Br)cc1)C(=O)N1CCOCC1 (stereo not given),-,-,-,-,-
Cc1ccc(S(=O)(=O)N(C)/N=C2/C(=O)N(CC(=O)O)c3ccccc32)cc1,14.1µM,-,?,-,-
O=C(NCCCc1ccccc1)C1CCN(S(=O)(=O)c2ccc(F)cc2)CC1,-,-,-,-,-
O=C(c1cccs1)[C@@H]1[C@@H]2C(=O)N(Cc3ccc4c(c3)OCO4)C(=O)[C@@H]2C2c3ccccc3C=CN21 (stereo not given in full),?,-,.,.,.
O=C(CSc1nnc(-c2ccncc2)s1)Nc1ccc(Cl)c(C(=O)O)c1,50µM,?,-,-,-
C(#Cc1ccccc1)CN1CCN(c2ccccn2)CC1,?,50µM,?,-,-
Cc1ccc(NC2=C(NC(=O)c3ccccc3)C(=O)c3ccccc3C2=O)cc1Cl,2.2µM,14µM,14µM,45µM,-
Cc1nc2ccc(C(=O)N(C)Cc3ccco3)cn2c1N(C)CC1CCCCC1,.,.,.,.,-
O=C(COc1ccccc1)N=C1SC2CS(=O)(=O)CC2N1c1ccccc1 (stereo not given),-,-,-,-,-
Cc1nnc2c3cnn(-c4ccc(Cl)cc4)c3ncn12,-,.,.,.,.
CCc1nnc(NC(=O)CSc2nc(-c3ccc(OC)cc3)ns2)s1,?,-,-,-,-
Cc1cc(/C=C2/C(=N)N3C(=NC2=O)SN=C3S(C)(=O)=O)c(C)n1-c1ccc(F)cc1,40µM,.,-,-,-
COc1cc(-c2nnc(-c3cc(OC)c(OC)c(OC)c3)o2)cc(OC)c1OC,-,-,-,-,-
Cc1nc(NC(=O)c2ccccc2O)sc1C,-,-,-,-,-
CCC(=O)Nc1sc(C(=O)OC)c(C)c1C(=O)OC,28µM,-,-,-,?
CCCCC(c1nnnn1CCOC)N1CCN(C(=O)c2ccco2)CC1 (stereo not given),?,50.1µM,-[11.4 µM],-,-
N#C/C(=C\c1ccc(Cl)cc1Cl)c1n[nH]c(Cn2cncn2)n1,-,-,-,-,-
CN(C(=O)COC(=O)c1ccc2c(c1)NC(=O)CS2)C1CCS(=O)(=O)C1 (stereo not given),50.1µM,-,-,-,-
COc1ccccc1CNC(=O)c1ccc(N2CCOCC2)c([N+](=O)[O-])c1,-,79µM,?,-,-
CC(=O)n1c2c(c3ccccc31)OC(N)=C(C#N)C2c1cccc(Cl)c1Cl (stereo not given),45µM,-,-,-,-
CC(NCCS(=O)(=O)c1ccc(Cl)cc1)c1cccc(Cl)c1 (stereo not given),-,-,-,-,-
C=CCN1C(=O)C(O)(CC(=O)c2ccc(-n3cccc3)cc2)c2ccccc21 (stereo not given),?,50µM,?,?,-
O=C(NNc1ccccc1C(F)(F)F)c1sccc1Br,18µM,-,-,-,-
SMILES,G9a block,BAZ2B inh,JMJD2A Tudor inh,HP1b binding inh,GLS inhibitor
N#CC1=C(S)N(c2ccc(F)cc2)C2(CCCCC2)NC1=O,35µM,?,-,-,-
COc1ccc(-n2cc(C(=O)c3ccccc3O)cn2)cc1,-,-,-,-,-
COC(=O)CC1C(=O)NCCN1C(=O)CSc1nnc(Nc2ccc(C)cc2)s1 (stereo not given),39.8µM,-,-,-,-
Cc1ccc2nc3sc(C(=O)Nc4c(C)[nH]c(=O)[nH]c4=O)c(N)c3cc2c1,10µM,-,-,-,-
CSc1ccccc1NC(=O)c1cnc2n(c1=O)CCS2,?,-,-,-,-
CC(=O)c1ccc(Nc2cc(C)nc3ccc(C)cc23)cc1,.,-,-[11.4 µM],-,-
Nc1nnc(CC(=O)N/N=C/c2ccc(-c3cccc(C(=O)O)c3)o2)s1,?,-,?,-,-

# Compound activity: PubChem BioAssay, National Center for Advancing Translational Sciences (NCATS)
